Assay outcomes as filed in PubChem.
An excerpt weighted towards active compounds, which were near 3.1% of everything screened.
p53null 32C tox: p53 null cell cytotoxicity, permissive temperature | H1299-neo p53 null cells, ATP luminescence, 24 h, 32C | Potency, µM (doses to about 46.1 µM), without a hit: at the highest dose activity change, negative = cytotoxicity, hits mostly cytotoxic | 55,000 tested, 0.62% active;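 also: potency is read from the fitted curve at half-maximal effect; 0% = DMSO only and -100% = full killing by 100 µM tamoxifen; nearly all actives have a fitted effect of over 55% in size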
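ATP-content luminescence in p53-null H1299-neo cells after 24 h compound exposure (up to 46 uM) at 32C permissive temperature; 0% and 100% killing set by DMSO and 100 uM tamoxifen; Hill-equation AC50.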
p53null 39C tox: kills p53 null cells at the nonpermissive temperature; H1299 p53-null (neo) cells, 39C, ATPlite viability, 24 h; Potency, µM (series often up to 46.1 µM), without a hit: top-dose activity, negative = cell killing, usual class: cytotoxic; 55,000 tested, 0.97% active; AID 904;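 also: potency is read from the fitted curve at half-maximal effect; 0% = DMSO only and -100% = full killing by 100 µM tamoxifen; nearly all actives have a fitted effect of over 50% in size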
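Cells seeded at 600/well, 37C overnight. Compound added (up to 46 uM), plates shifted to 39C for 24 hr. ATPlite added, luminescence read after 20 min at room temperature.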
S16 viability: cytotoxicity in S16 Pmp22-F2sN Schwann cells; S16 Pmp22-F2sN Schwann cells viability, CellTiter-Glo, 24 h; Potency, µM (titrated, usually from 57.5 µM), inactives show at the highest dose activity change, negative = cytotoxicity, most hits filed as cytotoxic; AID 1508642; 43,000 tested, 0.48% active; also: potency is read from the fitted curve at half-maximal effect; % is scaled to controls: 0 for no effect and ±100 for the full control effect; nearly all actives have a fitted effect of over 65% in size
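Rat S16 Schwann reporter line, 24 h treatment with library compounds delivered at 23 nL per well. Cell viability by CellTiter-Glo luminescence.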
SKOV3 invasion: blocks SKOV3ip1 adhesion and invasion in omental model. SKOV3ip1-GFP adhesion/invasion on 3D omental model, fluorescence. Potency, µM (top dose mostly 45.8 µM), for inactives: at the highest dose activity change, negative = inhibition, actives largely listed as inhibitors. 46,000 tested, 0.1% active. AID 1963576;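 also: potency is read from the fitted curve at half-maximal effect; plate controls were DMSO wells for no effect and tomatine positive control wells for full effect; nearly all actives have a fitted effect of over 65% in size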
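Adhesion/invasion was scored as fixed GFP-labeled SKOV3ip1 cell counts (488/509 nm), normalized to DMSO and tomatine controls. Cancer cells in serum-free medium, with four compound doses (0.36-46 umol/L), sat 2 hr at RT then 16 hr at 37 C on a 48 hr fibroblast/mesothelial/ECM culture.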
mTORC1 inh: reduces mTORC1 signaling in Tsc2 and p53 null MEF cells | AID 493208 | 44,000 tested, 0.78% active | Potency, µM (highest dose often 38.3 µM), for inactives: at the highest dose activity change, negative = inhibition, usual class: inhibitors | Tsc2-/- p53-/- MEF, phospho-rpS6 immunofluorescence/PI, 24 h;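 also: potency is read from the fitted curve at half-maximal effect; plate controls were DMSO for no effect and rapamycin for full effect; nearly all actives have a fitted effect of over 50% in size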
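Readout is phospho-S6 Alexa 488 signal normalized to PI per well, reported as % active cells with thresholds set from rapamycin (7.5 nM) and DMSO controls. Cells: Tsc2-/-, p53-/- MEFs, 24 hrs compound at 37 C; PI cell number serves as viability.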
PMP22 txn prim: modulators of PMP22 gene transcription in S16 Schwann cells; Potency, µM (titrated, usually from 57.5 µM), for the others: at the highest dose activity change, negative = inhibition, actives largely listed as inhibitors; 43,000 tested, 2% active; S16 Pmp22-F2sN Schwann cells, FLuc/NLuc coincidence luminescence, 24 h; active = clear falling dose curves in both reporters; inconclusive = both reporters move, but less clearly or upward; inactive = either reporter flat; the % is the NLuc reporter signal; also: potency is read from the fitted curve at half-maximal effect; % is scaled to controls: 0 for no effect and ±100 for the full control effect
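Reporter cells (S16 Pmp22-F2sN, 500–1,000 per well) exposed to compounds for 24 h, 37C, 5% CO2; lysis with FLuc read after 10 min, then Stop&Glo and NLuc read after 10 min.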
NLuc sat counter: inhibits NanoLuc at saturating substrate, PMP22 counter-screen; Secreted NLuc enzyme (filtered S16 cell medium), Nano-Glo luminescence; shares compounds with PMP22 txn prim; Potency, µM (top dose mostly 57.5 µM), without a hit: at the highest dose activity change, negative = inhibition, most hits filed as inhibitors; 690 tested, 4% active; also: potency is read from the fitted curve at half-maximal effect; % is scaled to controls: 0 for no effect and ±100 for the full control effect
NLuc Km ctr: counter-screen for PMP22 expression modulators: NanoLuc inhibition at Km; shares compounds with PMP22 txn prim; secreted NLuc enzyme, coelenterazine luminescence, Km conditions; Potency, µM (series often up to 57.5 µM), for the others: top-dose activity change, negative = inhibition, actives largely listed as inhibitors; 690 tested, 5% active; also: potency is read from the fitted curve at half-maximal effect; % is scaled to controls: 0 for no effect and ±100 for the full control effect
FLuc ctr PMP22: counter-screen for PMP22 expression modulators: firefly luciferase inhibition; shares compounds with PMP22 txn prim; purified P. pyralis FLuc, luminescence, 10 min; Potency, µM (series often up to 57.5 µM), inactives show at the top dose activity, negative = inhibition, actives largely listed as inhibitors; 690 tested, under 10 active; also: % of control where 0% means no effect
Target sequence (P08659 whole entry, looked up): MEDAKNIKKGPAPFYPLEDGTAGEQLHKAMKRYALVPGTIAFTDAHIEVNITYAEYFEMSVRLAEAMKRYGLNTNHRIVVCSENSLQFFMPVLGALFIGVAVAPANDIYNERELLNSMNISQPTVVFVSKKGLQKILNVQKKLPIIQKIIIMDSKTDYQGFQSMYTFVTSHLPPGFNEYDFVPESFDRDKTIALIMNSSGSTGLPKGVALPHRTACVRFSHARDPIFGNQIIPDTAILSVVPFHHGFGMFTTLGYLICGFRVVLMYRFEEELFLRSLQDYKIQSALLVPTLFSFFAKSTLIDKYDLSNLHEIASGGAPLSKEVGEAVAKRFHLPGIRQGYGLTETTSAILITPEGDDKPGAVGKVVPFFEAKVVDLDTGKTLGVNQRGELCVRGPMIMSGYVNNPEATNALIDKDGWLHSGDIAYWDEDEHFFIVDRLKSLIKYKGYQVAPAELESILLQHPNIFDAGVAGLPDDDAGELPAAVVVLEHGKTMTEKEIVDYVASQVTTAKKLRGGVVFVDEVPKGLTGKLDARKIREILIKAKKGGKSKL
S16 F2sN tox cnf: confirmation of cytotoxicity in S16 Pmp22-F2sN Schwann cells (luciferase reporters placed in the Pmp22 gene); shares compounds with PMP22 txn prim; S16 Schwann cells viability, CellTiter-Glo ATP luminescence, 24 h; Potency, µM (titrated, usually from 57.5 µM), for the others: top-dose activity change, negative = viability loss, hits mostly cytotoxic; 690 tested, 7% active; also: potency is read from the fitted curve at half-maximal effect; % is scaled to controls: 0 for no effect and ±100 for the full control effect
PMP22 txn cnf: confirmation of modulators of PMP22 gene transcription in S16 cells; S16 Schwann cells Pmp22-F2sN, dual luciferase, 24 h; 690 tested, 22% active; Potency, µM (doses to about 57.5 µM), inactives show at the top dose activity change, negative = inhibition, most hits filed as inhibitors; shares compounds with PMP22 txn prim; active = clear falling dose curves in both reporters; inconclusive = both reporters move, but less clearly or upward; inactive = either reporter flat; the % is the FLuc reporter signal; also: potency is read from the fitted curve at half-maximal effect
PMP22 HiBiT cnf: rat PMP22 protein level modulation, confirmatory. shares compounds with PMP22 txn prim. S16 Schwann cells Pmp22-HiBiT, luminescence, 48 h. Potency, µM (titrated, usually from 27.9 µM), for inactives: at the highest dose activity change, negative = inhibition, usual class: inhibitors. 95 tested, under 10 active. AID 1508647
Target sequence (P25094 whole entry, looked up): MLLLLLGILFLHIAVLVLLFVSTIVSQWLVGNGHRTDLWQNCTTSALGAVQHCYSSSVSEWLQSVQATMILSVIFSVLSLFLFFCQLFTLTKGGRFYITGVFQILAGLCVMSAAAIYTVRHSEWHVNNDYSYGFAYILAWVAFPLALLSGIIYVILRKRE
Numbers without * were called inactive; i = inactive; ? = inconclusive; / = no result given. Unless noted, calls follow the shape of the dose curve; as a rule, active = well fitted curve in the direction sought with a large enough effect; inconclusive = small, poorly fitted or top-dose-only effect, or another doubt; inactive = no such curve, though single readings can be large; an effect the other way counts as inactive or inconclusive.

SMILES	p53null 32C tox	p53null 39C tox	S16 viability	SKOV3 invasion	mTORC1 inh	PMP22 txn prim	NLuc sat counter	NLuc Km ctr	FLuc ctr PMP22	S16 F2sN tox cnf	PMP22 txn cnf	others
CCc1ccccc1NC(=O)c1ccc2nc(C(C)C)oc2c1	2.4%	10.8%	?	?	-9.4%	16.8µM*	?	?	-5.5%	-13.9%	-8.9%
Cc1cccc(-n2ccnc2SCC(=O)Nc2nc3ccccc3s2)c1	-4.2%	-5.6%	10.2%	i	-0.7%	-47.9%	/	/	/	/	/
COCCOc1nc(-c2ccc(Cl)c(Cl)c2)n(-c2ccc(NC(=O)CCl)cc2)n1	/	/	/	20.4%	/	/	/	/	/	/	/
O=C(Cc1ccc(Cl)cc1)Nc1ccc2nn(-c3ccccc3)nc2c1	-3.5%	-3.1%	20.0%	2.8%	-4.8%	?	/	/	/	/	/
COc1cc(NS(=O)(=O)c2ccc3[nH]c4c(c3c2)CCCCCC4)cc(OC)c1	50.5%	9.9%	-17.0%	0.9%	?	?	/	/	/	/	/
CC(=O)OCC#CCSc1nnc(-c2cccc(Br)c2)o1	-5.9%	-3.2%	10.2%	-7.0%	3.4%	9.15µM*	?	?	-12.1%	?	?
Cn1cnc(-c2cc3nccc(Oc4ccc(NC(=S)NC(=O)Cc5ccccc5)cc4F)c3s2)c1	/	/	/	7.6%	/	/	/	/	/	/	/
Cc1ccc(C)c(N2CCN(CCCNC(=O)Cn3c(-c4cccs4)cc4ccccc43)CC2)c1	?	?	?	?	?	13.4µM*	-3.9%	-4.5%	-1.3%	?	?	PMP22 HiBiT cnf=14.7%
COC(=O)c1c(-c2ccc(Cl)cc2)noc1N1CCN(c2ccccc2OC)CC1	12.6%	?	?	?	9.3%	8.91µM*	-4.7%	-2.5%	-7.3%	29.8%	19.3µM*	PMP22 HiBiT cnf=27.8%
COc1cc(NC(=O)Cn2ccn(-c3cc(C)cc(C)c3)c(=O)c2=O)cc(OC)c1	-10.7%	-21.3%	8.4%	10.0%	10.5%	-3.1%	/	/	/	/	/
COc1cc(OC)c(OC)cc1CN1CCc2nc(N3CCN(c4ccccc4F)CC3)ncc2C1	1.2%	3.2%	-10.3%	-1.3%	0.0%	?	-9.1%	3.0%	-1.6%	-1.1%	?
O=S(=O)(NCCc1csc2nc(-c3ccc(Cl)cc3)nn12)c1ccc(Oc2ccccc2)cc1	-7.4%	10.0%	-5.1%	i	0.8%	12.6µM*	1.1%	4.6%	-0.6%	-3.3%	?
O=C(NCc1ccc(Cl)cc1)C(=O)Nc1cccc(Br)c1	2.4%	-13.9%	-16.6%	i	-3.6%	16µM*	-7.2%	0.3%	4.1%	?	?
O=C(NCCC1=CCCCC1)c1ccc2c(c1)N(Cc1ccccc1)C(=O)c1ccccc1S2=O (configuration not stated)	3.5%	8.9%	-9.0%	i	1.7%	12.7µM*	-7.7%	5.1%	6.4%	-11.1%	-35.8%
CCOc1ccc(-c2c(C)nn3c(C)c(C(=O)NCC(C)c4ccccc4)cnc23)cc1OCC (configuration not stated)	11.5%	47.8%	3.8%	i	-16.5%	16.8µM*	?	?	-3.0%	-15.8%	?
Clc1cccc(-c2noc3ncnc(NC4CCCCC4)c23)c1	-2.7%	-11.2%	-18.7%	-0.8%	-13.3%	?	-12.5%	2.0%	-11.0%	-16.4%	8.16µM*	PMP22 HiBiT cnf=-6.3%
COc1ccc(-n2nc3c(N4CCC(C(=O)NCCc5ccccc5)CC4)nnc(C)c3c2C)cc1	-0.6%	-4.2%	-2.8%	5.5%	0.6%	6.1%	/	/	/	/	/
CCCN1CCN(CCCNC(=O)Cn2c(-c3cccs3)cc3ccccc32)CC1	-5.9%	3.1%	6.0%	4.5%	1.3%	?	/	/	/	/	/	PMP22 HiBiT cnf=?
COCCNc1nc2c(c(=O)n(C)c(=O)n2C)n1Cc1c(F)cccc1Cl	2.8%	-25.3%	?	6.5%	-1.1%	12.6µM*	1.1%	-2.1%	3.6%	10.6%	-9.1%
CCN1CCN(c2nc3c(S(=O)(=O)c4ccc(C)cc4)nnn3c3ccsc23)CC1	2.2%	-4.0%	-20.0%	i	3.2%	16.8µM*	-5.6%	-17.0%	0.5%	9.3%	-35.1%
Cc1cccc(C)c1Nc1c(-c2ccsc2)nc2ccccn12	36.1%	?	?	-6.6%	-12.1%	9.46µM*	?	21.7µM*	1.9%	0.8%	?
COc1ccccc1NC(=O)CSc1ncc2c(n1)-c1cc(Cl)ccc1N(C)S2(=O)=O	13.9%	1.0%	-26.5%	8.9%	8.4%	-24.3%	/	/	/	/	/
